Among the test systems are NCI-H23 lung; NCI-H226 lung; NCI-H322M lung; HOP-62 NSCLC; NCI-H460 lung; HOP-92 NSCLC; NCI-H522 lung; A549/ATCC NSCLC; 786-0 renal; COLO 205 colon; DU-145 prostate; K-562 leukemia; MALME-3M melanoma; MDA-MB-231 breast; RXF 393 renal; SF-268 CNS; SF-295 CNS; SF-539 CNS; UACC-257 melanoma; M14 melanoma.
What all share (assay): NCI-60 one-dose screen, 48 h (100 = growth as untreated, 0 = no growth, -100 = all killed)
Common to all, as to conditions: 10 µM unless noted

The panel holds about 83,000 compounds, 20% with a hit somewhere; the sample as a whole holds those more often.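 How to read the values: 0–100, growth inhibition (40 = 60% inhibited); 0, no net growth; -100 to 0, cell death (-40 = 40% of starting cells died; -100 = all dead).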 Unmarked numbers belong to inactive results. The source made the active and inactive calls. Rule for the calls: active = growth percent below 10; inactive = the rest.

On to `COc1cc(CCC[P+](c2ccccc2)(c2ccccc2)c2ccccc2)c(OC)c2c1OCO2`, for which the growth in the test on NCI-H23 lung is 19.3%; in the test with NCI-H226 lung, 55.3%; in the test with NCI-H322M lung, 85.3%; in the test on HOP-62 NSCLC, 18.9%; in the test on NCI-H460 lung it was 31.8%; in the test with HOP-92 NSCLC, 11.3%. The growth in the test with NCI-H522 lung was 6.02% (active); in the test with A549/ATCC NSCLC, 43.7%; in the test on 786-0 renal it was 31.2%; in the test with COLO 205 colon, -35.6% (active); in the test with DU-145 prostate, 28.5%; in the test on K-562 leukemia it was 14.4%. In addition, the growth is 3.07% (active) in the test with MALME-3M melanoma; -0.787% (active) in the test on MDA-MB-231 breast; 64.3% with RXF 393 renal; 13% with SF-268 CNS; 66.9% with SF-295 CNS; 46.9% with SF-539 CNS. Moreover, the growth in the test on UACC-257 melanoma was 5.75% (active); in the test with M14 melanoma, 17.4%.
In the case of `Cc1ccc2nc(NC(=O)CSc3nc(Cl)c(C#N)c(-c4ccccc4)n3)sc2c1`, the growth with NCI-H23 lung was 97.9%; with NCI-H226 lung it was 107%; with NCI-H322M lung, 101%; with HOP-62 NSCLC it was 102%; in the test on NCI-H460 lung, 106%; with HOP-92 NSCLC, 95%. Besides, the growth with NCI-H522 lung was 86.9%; in the test on A549/ATCC NSCLC, 98.6%; in the test on 786-0 renal, 103%; in the test on COLO 205 colon it was 110%; in the test with DU-145 prostate it was 113%; in the test on K-562 leukemia it was 99.7%. Also, the growth in the test on MALME-3M melanoma was 104%; in the test with MDA-MB-231 breast it was 111%; in the test with RXF 393 renal, 114%; in the test on SF-268 CNS it was 111%; in the test with SF-295 CNS it was 101%; with SF-539 CNS it was 102%. The growth with UACC-257 melanoma is 101%; in the test with M14 melanoma, 97.9%.
`COc1cc(C(=O)N/N=C/c2cc3cc(OCc4ccccc4)ccc3nc2OC)cc(OC)c1OC`: the growth is 90.2% in the test with NCI-H23 lung; 78.4% in the test with NCI-H226 lung; 98% in the test on NCI-H322M lung; 83% in the test with HOP-62 NSCLC; 78.7% in the test with NCI-H460 lung; 66.7% in the test on HOP-92 NSCLC. Further, the growth in the test with NCI-H522 lung is 70.2%; in the test with A549/ATCC NSCLC it was 82.2%; in the test with 786-0 renal it was 85.5%; in the test with COLO 205 colon, 102%; in the test on DU-145 prostate, 102%; in the test with K-562 leukemia, 74.6%. The growth is 110% in the test with MALME-3M melanoma; 94.7% with MDA-MB-231 breast; 79.6% in the test with RXF 393 renal; 79.7% in the test with SF-268 CNS; 98.4% in the test on SF-295 CNS; 85.8% in the test with SF-539 CNS. Moreover, the figures for the growth in the test with UACC-257 melanoma and in the test on M14 melanoma were 79.2% and 83.4%, respectively.
`COc1c(C2CC(=O)Nc3c2c(C)nn3-c2nc3ccccc3[nH]2)cc2c(c1OC)OCO2` (stereo not given): the growth in the test with NCI-H23 lung is 48.2%; in the test on NCI-H226 lung, 75.8%; in the test with NCI-H322M lung, 78.5%; in the test on HOP-62 NSCLC, 43.4%; in the test on NCI-H460 lung, 35.6%; with HOP-92 NSCLC it was 70.9%. Further, the growth in the test with NCI-H522 lung is 53.3%; in the test with A549/ATCC NSCLC, 35.8%; in the test on 786-0 renal it was 67.6%; with COLO 205 colon, 84.1%; in the test on DU-145 prostate, 80.2%; in the test on K-562 leukemia, 15.1%. The growth was 86.5% in the test on MALME-3M melanoma; 68.4% with MDA-MB-231 breast; 27.1% with RXF 393 renal; 62.1% in the test with SF-268 CNS; 19.8% in the test with SF-295 CNS; 59.8% in the test on SF-539 CNS. Besides, the growth is 67.1% in the test on UACC-257 melanoma and 33.3% in the test with M14 melanoma.
Consider `NC1=C(c2nn[nH]n2)C(c2ccccc2Cl)c2ccc3ccccc3c2O1` (stereo not given), for which the growth in the test on NCI-H23 lung is 76.3%; in the test with NCI-H226 lung, 76.8%; in the test on NCI-H322M lung, 89.9%; in the test on HOP-62 NSCLC it was 66.5%; in the test with NCI-H460 lung, 87.5%; in the test with HOP-92 NSCLC it was 69.7%. Further, the growth in the test on NCI-H522 lung was 35.5%; with A549/ATCC NSCLC it was 83.3%; in the test with 786-0 renal, 82.7%; with COLO 205 colon it was 86.8%; in the test on DU-145 prostate it was 93.4%; in the test with K-562 leukemia, 22.6%. Moreover, the growth with MALME-3M melanoma is 64%; with MDA-MB-231 breast it was 63.7%; in the test with RXF 393 renal it was 79.3%; in the test with SF-268 CNS, 73.2%; with SF-295 CNS it was 88.9%; in the test with SF-539 CNS, 79.2%. Also, the growth with UACC-257 melanoma is 84.7%; in the test with M14 melanoma, 61.3%.
Consider `Cc1ccc(C(=O)NN2C(=O)CSC2c2cccc([N+](=O)[O-])c2)cn1` (stereo not given), for which the growth in the test on NCI-H23 lung is 93.2%; in the test on NCI-H226 lung, 95.6%; in the test with NCI-H322M lung, 104%; in the test on HOP-62 NSCLC it was 93%; in the test on NCI-H460 lung, 108%; with HOP-92 NSCLC it was 81.3%. For the same compound, the growth is 109% in the test with NCI-H522 lung; 92.9% in the test on A549/ATCC NSCLC; 106% in the test with 786-0 renal; 105% in the test with COLO 205 colon; 107% in the test on DU-145 prostate; 98.9% with K-562 leukemia. The growth is 111% in the test on MALME-3M melanoma; 96.6% in the test on MDA-MB-231 breast; 82.8% in the test on RXF 393 renal; 104% in the test with SF-268 CNS; 99.4% in the test with SF-295 CNS; 106% in the test on SF-539 CNS. In addition, the growth with UACC-257 melanoma is 75.8%; in the test with M14 melanoma, 96.4%.
Regarding `COc1ccc(/C=C(/C#N)n2nnc3cccc(F)c32)cc1`, the growth in the test with NCI-H23 lung is 14.6%; with NCI-H226 lung it was 60.4%; with NCI-H322M lung it was 25.2%; in the test with HOP-62 NSCLC it was 38.1%; with NCI-H460 lung, 4.61% (active); in the test on HOP-92 NSCLC it was -2.46% (active). In addition, the growth in the test on NCI-H522 lung is -24.6% (active); with A549/ATCC NSCLC, 37%; with 786-0 renal it was 10.6%; in the test on COLO 205 colon, 1.85% (active); with DU-145 prostate, -10.7% (active); in the test on K-562 leukemia, 12.8%. The growth in the test with MALME-3M melanoma was 32.5%; in the test on MDA-MB-231 breast it was 0.925% (active); with RXF 393 renal, -37.9% (active); in the test with SF-268 CNS, 28.2%; in the test on SF-295 CNS it was 16%; with SF-539 CNS, -39.3% (active). Besides, the growth with UACC-257 melanoma is 41.1%; with M14 melanoma, -27% (active).
